The results in this text go back to PubChem BioAssay (NCI).

Compounds without any hit were thinned out: in the full panel of roughly 79,000, 15% have a hit. Values without a mark were called inactive. The source made the active and inactive calls. Cut-off read from the data, not from the text of the source: active = growth inhibition above about 70%; inactive = the rest.

The assay is described as follows: NCI Yeast Anticancer Drug Screen. Data for the bub3 strain (AID 167). The settings on record: S. cerevisiae bub3 mutant strain, at 50.0 µM, hits give high values. On the procedure:
Growth inhibition of yeast strains with defined genetic alterations is measured as a screen for potential anti-cancer activity. Selected strains with alterations in DNA damage repair or cell cycle control were exposed to compounds and growth inhibition was measured relative to vehicle treated controls. The strain used in this assay is bub3
As to `O=C/C(=C(/Br)I)c1ccccc1`, the growth inhibition was 8.7%.
Next, `O=C(O)c1cccc(F)c1C(=O)O`: -2.95%.
Next, `CC(C)(N)CNCC(C)(C)N`: -0.45%; `CC(C)N(CC(c1ccccc1)C(C)(O)c1ccccc1)C(C)C` (stereo not given): 26.7%.
With `Cc1ccccc1C(C#N)/C(=N/NC(N)=S)C(=O)Nc1c(C)cccc1C` (stereo not given), the growth inhibition is -17.2%.
The same measure for `CCNCC(=O)Nc1ccc2c(c1)C(=O)c1ccc(NC(=O)CNCC)cc1C2=O`: 3.85%; for `CC(C)(O)/C1=C/C=C/CCCCCCCCCC1`: 14.8%; for `Cc1cc(N(CCC#N)CCC#N)ccc1/C=C1N=C(/C=C\c2ccccc2)OC\1=O`: 10.3%.
The same measure for `O=C(Nc1ccc(Cl)c(Cl)c1)OCC1CC2C=CC1C2` (stereo not given): 94.9% (active); for `CCOC(=O)C(=O)C(C(=O)OCC)C(C)C(=O)OCC` (stereo not given): 6.65%; for `Oc1ccc(Cl)cc1/C=N/NC(=S)Nc1cccc2cccnc12`: 20.1%.
For `CC1CNC(=O)NC1=O.O.O.[NH2-].[NH2-].[Pt+4]` (stereo not given), the growth inhibition was -5.95%.
As for `COc1ccc2c(c1)C1(C)CCCC(C)(CO)C1CC2` (stereo not given), the growth inhibition is 1.4%.
On to `O=C1NC(=O)[C@H]2C3C=CC([C@@H]12)[C@@H]1C(=O)NC(=O)[C@H]31`, for which the growth inhibition is -28.7%.
For the molecule `CCOC1OC(C2COC(=S)O2)C(O)C1O` (stereo not given), the growth inhibition was -0.15%.
`Clc1cnnc2nc[nH]c12`: the growth inhibition was -15.8%.
Next, `O=C1OC([C@H](O)c2cccnc2)c2ccccc21` (stereo not given in full): -26.1%.
Next, `CCOCCOCCOC(=O)CC(C)=O`: -11.8%; `Nc1nnc(N)c2nc(-c3ccccc3)c(-c3ccccc3)nc12`: 8.15%.
The same measure for `C=C1SC(=Nc2c(C)cccc2Cl)N(C(=O)c2sc3ccccc3c2Cl)C12CCCCC2`: 8.85%.
As to `O=C1NC(=S)N/C1=C/c1ccc2c(c1)CCC2`, the growth inhibition was 31.8%.
Consider `NC(=O)CNc1ccc(CC2CCOC2=O)cc1` (stereo not given), for which the growth inhibition was 0.6%.
The same measure for `CC1=CC(O/C=C2\C(=O)OC3C=CCC23)OC1=O` (stereo not given): -11.6%; for `O=C(c1ccc(Cl)c(Cl)c1)N1CCCCC1`: -12.5%.
Next, `CC(NC(=O)c1ccccc1)c1ccc[nH]1` (stereo not given): -25.6%; `Cc1csc2c1-n1cccc1C2=O`: -19.4%; `Nc1nc(N)c(NC(=O)CCCO)c(=O)[nH]1`: -23.8%.
As for `Cc1ccc(S(=O)(=O)NCNS(=O)(=O)c2ccc(C)cc2)cc1`, the growth inhibition is -15.8%.
Next, `CCSCCC(C)(N)C(=O)O` (stereo not given): 2.3%; `S=c1c2ccccc2c(=S)n2n1CC=CC2`: 16.8%.
The same measure for `CS(=O)(=O)c1ccc(C=O)cc1`: -1.4%; for `CCCCNC(N)=O`: -2.2%; for `N=c1c2ccccc2nc2oc3ccccc3n12`: 24.9%.
Next, `Cc1c(COC(=O)NC(C)C)c(COC(=O)NC(C)C)c2n1CS(=O)(=O)C2`: -5.7%.
With `CCCCN=C=NCCC[N+](C)(C)C`, the growth inhibition is 2.8%.
Next, `CCCCNC(=O)Nc1cccc(C)c1C`: 0.55%; `Cc1ccc(-c2cnc3c(n2)c(=O)[nH]c(=O)n3C)cc1`: 17.4%.
Next, `CCC/C(=N/O)C(=O)OCC`: 4.4%; `CCCCCC1CC[N-]CC1.CCCCCC1CC[N-]CC1.N#C[S-].N#C[S-].[Cu]`: -16.7%.
Next, `CCC(=O)C(C)C(=O)CCC(=O)Nc1cc(Cl)ccc1Cl` (stereo not given): 18.1%.
